The results in this text go back to PubChem BioAssay (NCI).

Some test systems named below: NCI-H23 lung; NCI-H226 lung; NCI-H322M lung; HOP-62 NSCLC; NCI-H460 lung; NCI-H522 lung; A549/ATCC NSCLC; 786-0 renal; COLO 205 colon; DU-145 prostate; K-562 leukemia; MALME-3M melanoma; MDA-MB-231 breast; RXF 393 renal; SF-268 CNS; SF-295 CNS; SF-539 CNS; UACC-257 melanoma; M14 melanoma.
Holding throughout (assay): NCI-60 one-dose screen, 48 h (100 = growth as untreated, 0 = no growth, -100 = all killed)
Common to all, as to details: 10 µM unless noted

Compounds without any hit were thinned out: in the full panel of roughly 83,000, 20% have a hit.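 Each cell line was grown in a 96-well plate and treated with one concentration of compound for 48 hours. Values below 10 were considered active.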 Values without a mark were called inactive. Calls of active or inactive are those of the source.

On to `N#Cc1ccc(OC(=O)Nc2cc(Cl)cc(Cl)c2)cc1`, for which the growth with NCI-H23 lung was -10.3% [100 µM] (active); in the assay on NCI-H226 lung, 1.99% [100 µM] (active); with NCI-H322M lung it was -3.43% [100 µM] (active); in the assay with HOP-62 NSCLC it was -13.7% [100 µM] (active); with NCI-H460 lung, 0.999% [100 µM] (active); in the assay with NCI-H522 lung it was -31.1% [100 µM] (active). Also, the growth in the assay with A549/ATCC NSCLC is 4.72% [100 µM] (active); with 786-0 renal it was 9.34% [100 µM] (active); in the assay with COLO 205 colon it was -85.9% [100 µM] (active); with DU-145 prostate, 18.9% [100 µM]; in the assay on K-562 leukemia, 6.66% [100 µM] (active); in the assay with MALME-3M melanoma, -32.5% [100 µM] (active). Besides, the growth in the assay with MDA-MB-231 breast is -52.8% [100 µM] (active); in the assay on RXF 393 renal, 10.3% [100 µM]; in the assay on SF-268 CNS it was 12.5% [100 µM]; in the assay on SF-295 CNS, -23.1% [100 µM] (active); with SF-539 CNS it was -4.48% [100 µM] (active); with UACC-257 melanoma, -20.1% [100 µM] (active). Moreover, the growth in the assay on M14 melanoma was -25.3% [100 µM] (active).

For the compound `CCOC(=O)/C(C)=C\c1ccc(OC)c(OC)c1`, the growth is 98.1% with NCI-H23 lung; 100% in the assay on NCI-H226 lung; 101% in the assay with NCI-H322M lung; 105% in the assay with HOP-62 NSCLC; 102% in the assay with NCI-H460 lung; 107% with NCI-H522 lung. In addition, the growth was 101% in the assay with A549/ATCC NSCLC; 95.5% with 786-0 renal; 105% in the assay with COLO 205 colon; 99.5% in the assay with DU-145 prostate; 87% in the assay on K-562 leukemia; 112% with MALME-3M melanoma. The growth in the assay with MDA-MB-231 breast was 102%; in the assay with RXF 393 renal it was 112%; in the assay with SF-268 CNS, 98.3%; with SF-295 CNS, 100%; with SF-539 CNS, 101%; in the assay on UACC-257 melanoma, 108%. The growth in the assay with M14 melanoma is 105%.

Regarding `Cc1ccc(S(=O)(=O)NC(=O)NCCSSCCNC(=O)NS(=O)(=O)c2ccc(C)cc2)cc1`, the growth is 102% with NCI-H23 lung; 91% with NCI-H226 lung; 101% in the assay on NCI-H322M lung; 105% with HOP-62 NSCLC; 103% in the assay with NCI-H460 lung; 94.9% with NCI-H522 lung. Moreover, the growth was 100% with A549/ATCC NSCLC; 104% in the assay on 786-0 renal; 129% with COLO 205 colon; 110% in the assay on DU-145 prostate; 103% with K-562 leukemia; 97.3% in the assay with MALME-3M melanoma. Besides, the growth was 116% in the assay with MDA-MB-231 breast; 102% in the assay on RXF 393 renal; 102% in the assay with SF-268 CNS; 95.3% in the assay on SF-295 CNS; 87.5% in the assay with SF-539 CNS; 89.1% in the assay on UACC-257 melanoma. In addition, the growth in the assay with M14 melanoma is 111%.

With `CC(C)=CCC[C@@H](C)[C@H]1CC[C@@]2(C)C3=C(CC[C@]12C)[C@@]1(C)CC[C@H](O)C(C)(C)[C@@H]1CC3`, the growth in the assay with NCI-H23 lung is 113%; in the assay on NCI-H226 lung, 104%; with NCI-H322M lung it was 122%; with HOP-62 NSCLC it was 107%; in the assay on NCI-H460 lung it was 107%; in the assay with NCI-H522 lung, 95%. In addition, the growth with A549/ATCC NSCLC is 97.7%; in the assay with 786-0 renal it was 101%; in the assay with COLO 205 colon, 110%; in the assay on DU-145 prostate it was 126%; with K-562 leukemia it was 91.2%; with MALME-3M melanoma, 110%. Moreover, the growth was 112% with MDA-MB-231 breast; 95.9% in the assay with RXF 393 renal; 117% with SF-268 CNS; 101% in the assay on SF-539 CNS; 121% with UACC-257 melanoma; 108% with M14 melanoma.

Turning to `O=Cc1ccc(F)cc1`, the growth with NCI-H23 lung was 105%; in the assay with NCI-H226 lung it was 94.7%; in the assay with NCI-H322M lung, 90.6%; with HOP-62 NSCLC, 108%; in the assay with NCI-H460 lung, 93.9%; with NCI-H522 lung, 97.8%. Also, the growth is 108% with A549/ATCC NSCLC; 102% in the assay with 786-0 renal; 111% in the assay on COLO 205 colon; 109% with DU-145 prostate; 127% with K-562 leukemia; 85.1% with MALME-3M melanoma. Besides, the growth is 97.1% in the assay on MDA-MB-231 breast; 86.9% in the assay on RXF 393 renal; 109% in the assay with SF-268 CNS; 101% in the assay on SF-539 CNS; 106% in the assay with UACC-257 melanoma.

In the case of `COC(=O)C1(CC(C)=O)NC(=S)NC(=O)C1C#N` (stereo not drawn), the growth in the assay with NCI-H23 lung is 99.5%; in the assay with NCI-H226 lung, 108%; in the assay on NCI-H322M lung, 108%; with HOP-62 NSCLC it was 104%; in the assay with NCI-H460 lung it was 134%; in the assay with NCI-H522 lung, 98.6%. Moreover, the growth was 106% in the assay on A549/ATCC NSCLC; 105% with 786-0 renal; 117% with COLO 205 colon; 125% in the assay on DU-145 prostate; 104% in the assay on K-562 leukemia; 103% in the assay on MALME-3M melanoma. In addition, the growth in the assay with MDA-MB-231 breast is 104%; in the assay on RXF 393 renal it was 107%; with SF-268 CNS it was 117%; with SF-295 CNS, 96.8%; in the assay with SF-539 CNS it was 103%; in the assay on UACC-257 melanoma, 118%. In the assay with M14 melanoma, the growth is 110%.

As for `CCCC(=O)CC(=O)c1ccccc1`, the growth is 96% in the assay with NCI-H23 lung; 91.7% in the assay with NCI-H226 lung; 95.1% with NCI-H322M lung; 92.8% in the assay on HOP-62 NSCLC; 106% with NCI-H460 lung; 78.1% in the assay with NCI-H522 lung. In addition, the growth is 97.9% with A549/ATCC NSCLC; 103% with 786-0 renal; 113% in the assay with COLO 205 colon; 106% in the assay with DU-145 prostate; 112% in the assay on K-562 leukemia; 107% in the assay with MALME-3M melanoma. In addition, the growth in the assay on MDA-MB-231 breast is 111%; in the assay on RXF 393 renal it was 93.6%; in the assay with SF-268 CNS it was 97.3%; in the assay on SF-295 CNS, 97%; with SF-539 CNS, 104%; in the assay on UACC-257 melanoma, 80.9%. Further, the growth in the assay on M14 melanoma is 100%.

In the case of `COc1cc(OC)c2cc(C(=O)c3ccc(C#N)cc3)c(=O)oc2c1`, the growth with NCI-H23 lung was 96.9%; in the assay with NCI-H226 lung it was 92.2%; in the assay on NCI-H322M lung it was 92.3%; with HOP-62 NSCLC it was 88.6%; with NCI-H460 lung, 107%; in the assay with NCI-H522 lung it was 93.1%. The growth is 99% in the assay with A549/ATCC NSCLC; 84% with 786-0 renal; 117% in the assay on COLO 205 colon; 102% in the assay on DU-145 prostate; 85.1% in the assay with K-562 leukemia; 95.7% with MALME-3M melanoma. Besides, the growth is 79.3% in the assay with MDA-MB-231 breast; 109% with RXF 393 renal; 88.1% in the assay on SF-268 CNS; 97.2% in the assay on SF-295 CNS; 82.5% with SF-539 CNS; 102% in the assay on UACC-257 melanoma. Moreover, the growth in the assay on M14 melanoma is 105%.

For the compound `C=C1C(=O)C2CCC1C2` (stereo not drawn), the growth with NCI-H23 lung is 107%; in the assay on NCI-H226 lung it was 99.8%; in the assay with NCI-H322M lung it was 97.5%; in the assay on HOP-62 NSCLC, 102%; in the assay on NCI-H460 lung, 113%; in the assay with NCI-H522 lung, 91.8%. Further, the growth in the assay on A549/ATCC NSCLC is 98.4%; with 786-0 renal, 92.8%; in the assay with COLO 205 colon, 112%; in the assay on DU-145 prostate, 98.4%; in the assay on K-562 leukemia, 92.6%; in the assay on MALME-3M melanoma, 93.6%. Also, the growth in the assay with MDA-MB-231 breast was 103%; with RXF 393 renal, 112%; in the assay on SF-268 CNS it was 88.9%; with SF-295 CNS it was 102%; with SF-539 CNS, 105%; with UACC-257 melanoma it was 105%. Besides, in the assay on M14 melanoma, the growth was 96.5%.
